# The panel holds about 79,000 compounds, 15% with a hit somewhere; the sample as a whole holds those more often. Values without a mark were called inactive. Calls of active or inactive are those of the source. No stated cut-off is given here; in the data, active means growth inhibition above about 70%; inactive means the rest.
# Columns and labels:
# [1] = NCI Yeast Anticancer Drug Screen. Data for the wt2 strain (AID 169);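 further: 0% = growth of vehicle-treated yeast cultures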; details: S. cerevisiae wt2 strain growth inhibition, active compounds read high
# Outline: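 Treated yeast vs. vehicle-treated yeast: growth inhibition determined.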
# [2] = NCI Yeast Anticancer Drug Screen. Data for the mlh1 strain (AID 171);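 further: 0% = growth of vehicle-treated control cultures of the same strain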; details: S. cerevisiae mlh1 strain growth inhibition, active compounds read high
# Outline: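 A yeast strain with a defined genetic lesion serves as the test organism. Cultures receive compound or vehicle, and growth is measured.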
# [3] = NCI Yeast Anticancer Drug Screen. Data for the sgs1 strain (AID 173);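 further: 0% = growth of vehicle-only control cultures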; details: S. cerevisiae sgs1 mutant, active compounds read high
# Outline: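 A genetically defined yeast mutant is incubated with the test compound, and its growth is compared to that of the same strain given vehicle.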
# [4] = NCI Yeast Anticancer Drug Screen. Data for the mlh1 rad18 strain (AID 175); details: S. cerevisiae mlh1 rad18 strain growth inhibition, active compounds read high
# Outline: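 Steps: expose repair-defective yeast to compound; measure growth; express inhibition against vehicle-treated controls.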
# [5] = NCI Yeast Anticancer Drug Screen. Data for the rad18 strain (AID 177); details: S. cerevisiae rad18 mutant growth inhibition, active compounds read high
# Outline: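 Measured value is growth inhibition of a yeast strain bearing a DNA repair alteration, referenced to vehicle-treated cells.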
# [6] = NCI Yeast Anticancer Drug Screen. Data for the rad52 strain (AID 147);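 further: 0% = growth of vehicle-treated control cultures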; details: S. cerevisiae rad52 mutant growth inhibition, active compounds read high
# Outline: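 Here a repair-compromised yeast strain receives each compound; its growth is then quantified and normalised to vehicle-only controls.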
# [7] = NCI Yeast Anticancer Drug Screen. Data for the wt1 strain (AID 149);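 further: 0% = growth of vehicle-treated wt1 cultures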; details: S. cerevisiae wt1 strain (SPY 50644) growth inhibition, active compounds read high
# Outline: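 Yeast wt1 strain exposed to compounds; growth inhibition measured relative to vehicle-treated controls.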
# [8] = NCI Yeast Anticancer Drug Screen. Data for the rad50EPP+ strain (AID 151);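 further: 0% = growth of vehicle-treated control cultures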; details: S. cerevisiae rad50 mutant strain, active compounds read high
# Outline: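 Read-out is yeast growth inhibition relative to vehicle; cells used were the rad50EPP+ strain.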
# [9] = NCI Yeast Anticancer Drug Screen. Data for the mgt1 strain (AID 153); details: S. cerevisiae mgt1 mutant growth inhibition, active compounds read high
# Outline: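 Measured: inhibition of mgt1 yeast growth by compound, normalized to vehicle-treated cultures.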
# [10] = NCI Yeast Anticancer Drug Screen. Data for the rad50 strain (AID 155);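 further: 0% = growth of vehicle-only cultures of the same strain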; details: S. cerevisiae rad50 strain growth inhibition, active compounds read high
# Outline: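 Yeast carrying a defined DNA repair defect were exposed to test compounds, and growth was compared with vehicle-treated controls to give percent inhibition.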
# [11] = NCI Yeast Anticancer Drug Screen. Data for the mec2-1 strain (AID 157); details: S. cerevisiae mec2-1 strain, active compounds read high
# Outline: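 Using mec2-1 yeast: add compound, measure growth, express inhibition versus vehicle-treated cultures.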
# [12] = NCI Yeast Anticancer Drug Screen. Data for the rad14 strain (AID 159);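 further: 0% = growth of vehicle-treated control cultures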; details: S. cerevisiae rad14 strain growth inhibition, active compounds read high
# Outline: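 Yeast cells carrying a defined DNA-repair defect were exposed to compounds, and growth inhibition was calculated relative to vehicle-treated control cultures.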
# [13] = NCI Yeast Anticancer Drug Screen. Data for the sgs1 mgt1 strain (AID 161);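 further: 0% = growth of cultures given vehicle only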; details: S. cerevisiae sgs1 mgt1 strain, active compounds read high
# Outline: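 Growth of a repair-deficient yeast mutant was monitored after compound treatment and expressed as inhibition relative to vehicle-treated cultures.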
# [14] = NCI Yeast Anticancer Drug Screen. Data for the CLN2oe strain (AID 163);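 further: 0% = growth of vehicle-only control cultures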; details: S. cerevisiae CLN2oe strain, active compounds read high
# Outline: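 Whole-cell yeast growth assay. A strain engineered for altered cell-cycle control received compound, and inhibition relative to vehicle-treated cultures was recorded.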
# [15] = NCI Yeast Anticancer Drug Screen. Data for the cln2 rad14 strain (AID 165);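 further: 0% = growth equal to vehicle treated cultures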; details: S. cerevisiae cln2 rad14 strain, active compounds read high
# Outline: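 Yeast strain cln2 rad14, bearing defects in cell cycle control and DNA repair, serves as the test system; values reflect growth inhibition compared with vehicle.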
# [16] = NCI Yeast Anticancer Drug Screen. Data for the bub3 strain (AID 167); details: S. cerevisiae bub3 mutant strain, active compounds read high
# Outline: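 Compounds were applied to a genetically altered yeast strain carrying a cell-cycle control defect. Growth inhibition was scored against vehicle-treated controls.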
# [17] = at 5.0 µM (retest, dose inferred, filed as 0.5)
# [18] = at 50.0 µM (retest, dose inferred, filed as 5.0)
structure (smiles),measurement,setting,value
C/C(=N\O)C1CC2C=C(C#N)C1N(Cc1ccccc1)C2 (stereo unspecified),growth inhibition,[1]; at 1.2 µM,-1%
same,growth inhibition,[1]; at 3.7 µM,-2%
same,growth inhibition,[1]; at 11.0 µM,-3%
same,growth inhibition,[1]; at 33.0 µM,-2%
same,growth inhibition,[1]; at 100.0 µM,-2%
same,growth inhibition,[2]; at 1.2 µM,-3%
same,growth inhibition,[2]; at 3.7 µM,0%
same,growth inhibition,[2]; at 11.0 µM,0%
same,growth inhibition,[2]; at 33.0 µM,0%
same,growth inhibition,[2]; at 100.0 µM,0%
same,growth inhibition,[3]; at 1.2 µM,1%
same,growth inhibition,[3]; at 3.7 µM,1%
same,growth inhibition,[3]; at 11.0 µM,4%
same,growth inhibition,[3]; at 33.0 µM,9%
same,growth inhibition,[3]; at 100.0 µM,17%
same,growth inhibition,[4]; [17],0%
same,growth inhibition,[4]; [18],62%
same,growth inhibition,[4]; at 50.0 µM,9%
same,growth inhibition,[5]; at 1.2 µM,5%
same,growth inhibition,[5]; at 3.7 µM,13%
same,growth inhibition,[5]; at 11.0 µM,40%
same,growth inhibition,[5]; at 33.0 µM,77% (active)
same,growth inhibition,[5]; at 100.0 µM,86% (active)
O=C1C2CC[C@@H]3C(=O)C(Cl)(Cl)[C@@H]3CCC2C1(Cl)Cl (stereo partly specified),growth inhibition,[6]; at 1.2 µM,12%
same,growth inhibition,[6]; at 3.7 µM,25%
same,growth inhibition,[6]; at 11.0 µM,46%
same,growth inhibition,[6]; at 33.0 µM,69%
same,growth inhibition,[6]; at 100.0 µM,76% (active)
same,growth inhibition,[7]; at 1.2 µM,0%
same,growth inhibition,[7]; at 3.7 µM,1%
same,growth inhibition,[7]; at 11.0 µM,2%
same,growth inhibition,[7]; at 33.0 µM,9%
same,growth inhibition,[7]; at 100.0 µM,12%
same,growth inhibition,[8]; at 1.2 µM,8%
same,growth inhibition,[8]; at 3.7 µM,15%
same,growth inhibition,[8]; at 11.0 µM,37%
same,growth inhibition,[8]; at 33.0 µM,56%
same,growth inhibition,[8]; at 100.0 µM,50%
same,growth inhibition,[9]; at 1.2 µM,-2%
same,growth inhibition,[9]; at 3.7 µM,-1%
same,growth inhibition,[9]; at 11.0 µM,8%
same,growth inhibition,[9]; at 33.0 µM,-2%
same,growth inhibition,[9]; at 100.0 µM,4%
same,growth inhibition,[10]; at 1.2 µM,5%
same,growth inhibition,[10]; at 3.7 µM,12%
same,growth inhibition,[10]; [17],19%
same,growth inhibition,[10]; at 11.0 µM,-2%
same,growth inhibition,[10]; at 33.0 µM,33%
same,growth inhibition,[10]; [18],70% (active)
same,growth inhibition,[10]; at 50.0 µM,83.3% (active)
same,growth inhibition,[10]; at 100.0 µM,37%
same,growth inhibition,[11]; at 1.2 µM,2%
same,growth inhibition,[11]; at 3.7 µM,6%
same,growth inhibition,[11]; [17],-2%
same,growth inhibition,[11]; at 11.0 µM,11%
same,growth inhibition,[11]; at 33.0 µM,21%
same,growth inhibition,[11]; [18],49%
same,growth inhibition,[11]; at 50.0 µM,81.9% (active)
same,growth inhibition,[11]; at 100.0 µM,24%
same,growth inhibition,[12]; at 1.2 µM,0%
same,growth inhibition,[12]; at 3.7 µM,3%
same,growth inhibition,[12]; at 11.0 µM,6%
same,growth inhibition,[12]; at 33.0 µM,13%
same,growth inhibition,[12]; at 100.0 µM,22%
same,growth inhibition,[13]; [17],18%
same,growth inhibition,[13]; [18],67%
same,growth inhibition,[13]; at 50.0 µM,84.6% (active)
same,growth inhibition,[14]; at 1.2 µM,3%
same,growth inhibition,[14]; at 3.7 µM,0%
same,growth inhibition,[14]; at 11.0 µM,5%
same,growth inhibition,[14]; at 33.0 µM,10%
same,growth inhibition,[14]; at 100.0 µM,20%
same,growth inhibition,[15]; [17],2%
same,growth inhibition,[15]; [18],22%
same,growth inhibition,[15]; at 50.0 µM,78.8% (active)
same,growth inhibition,[16]; at 1.2 µM,1%
same,growth inhibition,[16]; at 3.7 µM,2%
same,growth inhibition,[16]; [17],-30%
same,growth inhibition,[16]; at 11.0 µM,12%
same,growth inhibition,[16]; at 33.0 µM,10%
same,growth inhibition,[16]; [18],10%
same,growth inhibition,[16]; at 50.0 µM,70.8% (active)
same,growth inhibition,[16]; at 100.0 µM,11%
same,growth inhibition,[1]; at 1.2 µM,1%
same,growth inhibition,[1]; at 3.7 µM,3%
same,growth inhibition,[1]; at 11.0 µM,7%
same,growth inhibition,[1]; at 33.0 µM,10%
same,growth inhibition,[1]; at 100.0 µM,14%
same,growth inhibition,[2]; at 1.2 µM,1%
same,growth inhibition,[2]; at 3.7 µM,1%
same,growth inhibition,[2]; at 11.0 µM,4%
same,growth inhibition,[2]; at 33.0 µM,10%
same,growth inhibition,[2]; at 100.0 µM,9%
same,growth inhibition,[3]; at 1.2 µM,-21%
same,growth inhibition,[3]; at 3.7 µM,20%
same,growth inhibition,[3]; at 11.0 µM,33%
same,growth inhibition,[3]; at 33.0 µM,51%
same,growth inhibition,[3]; at 100.0 µM,53%
same,growth inhibition,[4]; [17],31%
same,growth inhibition,[4]; [18],88% (active)
same,growth inhibition,[4]; at 50.0 µM,79.2% (active)
same,growth inhibition,[5]; at 1.2 µM,59%
same,growth inhibition,[5]; at 3.7 µM,85% (active)
same,growth inhibition,[5]; at 11.0 µM,94% (active)
same,growth inhibition,[5]; at 33.0 µM,95% (active)
same,growth inhibition,[5]; at 100.0 µM,96% (active)

# Reference: PubChem BioAssay (NCI)
